# PubChem BioAssay (NCATS)
# Results filed as inconclusive are left out. A call without a number means that no potency is given here. Activity calls are given as the source filed them. Calls follow the shape of the dose curve; as a rule, active = well fitted cell-killing curve with a large enough effect; inconclusive = small, poorly fitted or top-dose-only effect, or effect the other way; inactive = flat fitted curve, though single readings scatter.
# Test: Cell Viability - HUV-EC-C (AID 542); also: nearly all actives have a fitted effect of over 35% in size
# Details: HUV-EC-C endothelial cell viability, qHTS; series mostly up to 92.2 µM
# From the text: NIH Chemical Genomics Center [NCGC]
# NIH Molecular Libraries Screening Centers Network [MLSCN]
# National Institutes of Environmental Health Sciences [NIEHS]
# National Toxicology Program [NTP]
# We have developed a 1536-well cell-based assay for quantitative high throughput screening (qHTS) against a number of cell lines to determine in vitro cytotoxicity of small molecules. This particular assay uses the HUV-EC-C cell line which is derived from normal human vascular endothelial cells.
# NCGC Assay Protocol Summary:
# The CellTiter-Glo luminescent cell viability assay (Promega) is a homogeneous method to measure the number of viable cells in culture. The end point readout of this assay is based on quantitation of intracellular ATP, an indicator of metabolic activity, using the luciferase reaction. Luciferase catalyzes the oxidation of beetle Luciferin to oxyluciferin and light in the presence of ATP. The luminescent signal is proportional to amount of ATP present.
# Using the CellTiter-Glo luminescent cell viability assay, the amount of cellular ATP was measured in the HUV-EC-C cell line with complete culture medium following compound treatment for 40 hours. The assay was performed in opaque white Kalypsys 1536-well plates. In the screen, tamoxifen and doxorubicin were used as positive controls. Library compounds were measured for their ability to cause acute toxicity in the cell line, as reflected by a decrease in intracellular ATP levels, in a concentration-dependent manner. […] AC50 values were determined from concentration-response data modeled with the standard Hill equation.
# qHTS protocol for CellTiter Glo HUV-EC-C cellular assay
# [Step] [Parameter] [Value] [Description]
# 1. Reagent; 5 uL; 1000 HUV-EC-C cells/well
# 2. Time; 5 hr; 37 °C incubation
# 4. Controls; 23 nL; Tamoxifen 0.34 uM to 100 uM & Doxorubicin 0.02 nM to 100 uM
# 5. Time; 40 hr; 37 °C incubation
# 6. Reagent; 5 uL; CellTiter Glo reagent
# 7. Time; 20 min; Room Temperature
# 8. Detection; Luminescence; Viewlux plate reader
# Keywords: cell viability, cytotoxicity, HUV-EC-C cell line, luminescence, NTPHTS, NTPHTS_NCGC, NIEHS, EPA, DSSTox, MLSMR, MLSCN, NIH Roadmap, qHTS, NCGC
# Potency is read from the fitted curve at half-maximal effect.
row,SMILES,Potency
1,CCCCNCC,inactive
2,CCCC(=O)OC(=O)CCC,inactive
3,CC(=O)OC1CC(C)OC(C)O1 (stereo not given),inactive
4,CCOc1ccc2nc(N)sc2c1,inactive
5,c1ccncc1,inactive
6,CCCCCCCCC1CO1 (stereo not given),inactive
7,N=C1C=CC(=C(c2ccc(N)cc2)c2ccc(N)cc2)C=C1,20 µM (active)
8,COc1cc(-c2ccc(N=C=O)c(OC)c2)ccc1N=C=O,inactive
9,CCCCCCCC/C=C\CCCCCCCC(=O)N(CCO)CCO,39.8 µM (active)
10,NC(=O)Nc1nc2ccccc2[nH]1,inactive
11,CC(/C=C/C=C(C)/C=C/C(=O)O)=C\C=C\C=C(C)\C=C\C=C(C)\C=C\C(=O)O,inactive
12,CN(C)c1ccc(Cc2ccc(N(C)C)cc2)cc1,inactive
13,Nc1ccc(-c2ccc(N)c(O)c2)cc1O,inactive
14,O=C(OCc1ccccc1)c1ccccc1O,inactive
15,O=CC(=O)c1ccccc1,inactive
16,CCCCC(CC)COC(=O)COc1ccc(Cl)cc1Cl (stereo not given),inactive
17,Nc1cc(C(=O)O)c(O)c(S(=O)(=O)O)c1,inactive
18,Brc1cc(Oc2cc(Br)c(Br)c(Br)c2Br)c(Br)c(Br)c1Br,inactive
19,CCCCC(CC)COCCCN (stereo not given),inactive
20,Brc1ccc(-c2ccccc2)cc1,inactive

row,SMILES,Potency
1,CC1=C(/C=C/C(C)=C/C=C/C(C)=C/C=O)C(C)(C)CCC1,31.6 µM (active)
2,CCCCOC(=O)COc1ccc(Cl)cc1Cl,inactive
3,CCCCC(CC)COP(=O)(OCC(CC)CCCC)OCC(CC)CCCC (stereo not given),inactive
4,Cc1ccc(O)c(N)c1,inactive
5,c1ccc(Nc2cccc3ccccc23)cc1,inactive
6,CC(=O)Nc1cccc(C)c1,inactive
7,C/C(Cl)=C/CCl,inactive
8,COc1ccc([N+](=O)[O-])cc1N,inactive
9,O=C(O)/C=C/c1ccc(/C=C/C(=O)O)cc1,inactive
10,C=C(C#N)C(=O)OCC,inactive
11,Cc1ccccc1OCC1CO1 (stereo not given),inactive
12,c1cc2c3c(c1)ccc1cccc(c13)C2,inactive
13,Cc1ccc(S(N)(=O)=O)cc1,inactive
14,CCc1ccc(C(c2ccc(CC)cc2)C(Cl)Cl)cc1,inactive
15,CC(C)COC(=O)COc1cc(Cl)c(Cl)cc1Cl,inactive
16,c1ccc(COCc2ccccc2)cc1,inactive
17,OCC(CO)(CBr)CBr,inactive
18,Nc1ccc2c(c1)C(=O)c1ccccc1C2=O,31.6 µM (active)
19,CC(CCC(=O)O)(c1ccc(O)cc1)c1ccc(O)cc1,inactive
20,C1CCCNCC1,inactive
